Experimental findings from PubChem BioAssay AID1851 (National Center for Advancing Translational Sciences (NCATS), 2009) are described below.

As usually defined, the AC50 is the concentration giving half of the maximal activity seen.

Hit rate of the full screen: of about 16,000 compounds, about 4,000 (25%) were called active. Roughly 26% stayed inconclusive and do not appear here. These entries were drawn from the full list. Values without a mark were called inactive. The call rests on the fitted dose curve; in most records, active means well fitted curve in the direction sought with a large enough effect; inconclusive means small, poorly fitted or top-dose-only effect, or effect the other way; inactive means no such curve, though single readings can be large or run the other way.
On the % scale 0 is the no-effect control and ±100 the full control effect.

Sequence of Cytochrome P450 2C9 (Homo sapiens) (P11712 whole entry, looked up): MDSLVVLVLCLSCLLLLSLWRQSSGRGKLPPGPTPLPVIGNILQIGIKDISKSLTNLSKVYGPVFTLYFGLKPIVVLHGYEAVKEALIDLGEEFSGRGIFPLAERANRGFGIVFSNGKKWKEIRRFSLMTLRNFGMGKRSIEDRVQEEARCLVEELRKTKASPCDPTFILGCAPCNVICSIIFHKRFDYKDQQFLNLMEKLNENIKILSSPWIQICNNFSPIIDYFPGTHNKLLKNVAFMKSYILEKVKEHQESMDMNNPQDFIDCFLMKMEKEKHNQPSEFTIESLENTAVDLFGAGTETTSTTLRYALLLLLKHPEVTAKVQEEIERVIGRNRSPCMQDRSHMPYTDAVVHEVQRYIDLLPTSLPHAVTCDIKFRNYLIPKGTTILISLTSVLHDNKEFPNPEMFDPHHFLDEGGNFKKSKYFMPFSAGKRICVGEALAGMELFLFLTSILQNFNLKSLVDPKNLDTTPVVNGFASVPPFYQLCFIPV

This experiment addresses Cytochrome P450 2C9 (Homo sapiens) (UniProt P11712). The experiment is described as follows: Cytochrome panel assay with activity outcomes. The settings on record: recombinant CYP, pro-luciferin dealkylation, luminescence, p450-cyp2c9; series mostly up to 57.1 µM; activity, negative = inhibition: at the top concentration.
Turning to `Cc1nc2cnc(Oc3cccc(Cl)c3)nc2n(CCc2ccccc2)c1=O`, the “activity, negative = inhibition” value is -19.9%. With `CN1CCN(c2nc(-c3ccoc3)nc3ccccc23)CC1`, the activity, negative = inhibition was 6.78% [at 2.29 µM]. As for `N#CC(C#N)=NNc1ccc2cn[nH]c2c1`, the concentration at half-maximal activity (AC50) is 2.51 µM (active). On to `COc1ccc(C(C(=O)Nc2ccc(F)cc2)N(C(=O)Cn2nnc3ccccc32)C2CC2)cc1` (configuration not stated), for which the concentration at half-maximal activity (AC50) was 12.6 µM (active). Consider `CC1CC2=C(NC(=S)NC2c2ccc(F)cc2)/C(=C/c2ccc(F)cc2)C1` (configuration not stated), for which the AC50 was 8.91 µM (active). Still for that read-out and setting: the result for `O=C(Nc1ccnc(-c2cccnc2)n1)c1cccc(Cl)c1Cl` reads 3.98 µM (active). As to `c1ccc(C[n+]2cccc(-c3cc4ccccc4[nH]3)c2)cc1`, the activity, negative = inhibition was -9.64% [at 11.4 µM]. As for `Cc1cnc(CNc2cc(-c3ccc(C(=O)N(C)C)cc3)ncn2)cn1`, the activity, negative = inhibition was 23.4% [at 2.29 µM]. For `CC(C)=CCC/C(C)=C/CO/N=C1/[C@H]2O[C@@H]2[C@@H](O)[C@H]2[C@H]1CCn1c(=O)n(Cc3cc4c(cc3Cl)OCO4)c(=O)n12`, the activity, negative = inhibition is -2.9% [at 11.4 µM].

Take `CCOC(=O)C1CCN(C(=O)c2ccccc2NC(C)=O)CC1`: the AC50 result is “inactive”. Take `Cc1cc(Nc2ccc(Cl)cc2)nc(N)n1`: the “activity, negative = inhibition” value was 1.54%. In the case of `CN(C(=O)CC(NC(=O)c1ccccc1)(c1ccccc1)c1ccccc1)c1ccccc1`, the AC50 was 15.8 µM (active).

As for `O=c1cnc2cnc(Oc3ccccc3)nc2n1Cc1cccs1`, the AC50 is 25.1 µM (active). `O=C1C(Cl)=C(Nc2ccc(S(=O)(=O)Nc3ccccn3)cc2)C(=O)c2ccccc21`: the half-maximal activity concentration (AC50) was 2 µM (active). For the compound `O=C(Oc1ccccc1)N1CCC2(CC1)CCN(c1ncccn1)CC2`, the AC50 is 15.8 µM (active). `CCOC(=O)c1c(C)nc2c(c1-c1ccc(OC)cc1)C(=O)CC(C)(C)C2`: the concentration at half-maximal activity (AC50) is 15.8 µM (active). The same measure, in the same setting: the result for `CCCC/C=C/C(NC(=O)c1ccc(C(F)(F)F)cc1)c1ccccc1` (configuration not stated) reads 2 µM (active); that for `C[C@@H](C(=O)NCc1nc2ccccc2[nH]1)[C@@H]1C[C@@]1(C)[C@@H](NC(=O)OCc1ccccc1)c1ccccc1`, 10 µM (active).

As for `c1ccc(CN2CC[C@@H](CNc3ncnc4ccccc34)C2)cc1`, the activity, negative = inhibition was 22.2% [at 11.4 µM]. On to `Cc1cccc(OCCn2c(-c3ccco3)nc3ccccc32)c1`, for which the concentration at half-maximal activity (AC50) was 1.78 µM (active). Turning to `O=C1c2cccc3cccc(c23)C(=O)N1CC1CCN(CC(O)COc2ccc3ccccc3c2)CC1` (configuration not stated), the AC50 was 0.891 µM (active). Take `CN1CCN(c2nc(-c3cccc(C#N)c3)nc3ccccc23)CC1`: the activity, negative = inhibition was -2.12% [at 2.29 µM]. With `CN(C)CCOC(=O)C1(c2ccccc2)CCOCC1`, the “activity, negative = inhibition” value was -19.5%. Still for that read-out and setting: the result for `CCC(=O)c1ccc(OCC(O)CN2CCCCC2)cc1` (configuration not stated) reads 0.273%. For `COc1ccc(COC(=O)N/N=C2/C[C@@H](O)[C@@H](O)[C@@H]3[C@H]4C(=O)N(c5ccc(F)cc5F)C(=O)[C@@H]4CC[C@H]23)cc1`, the activity, negative = inhibition is -4.97% [at 11.4 µM]. Still for that read-out and setting: the result for `O=C1C[C@H]2C(=O)[C@@H]1[C@@H](C(=O)O)[C@H]2C(=O)O` reads 19.5% [at 11.4 µM]; that for `COc1ccc(COC(=O)N/N=C2/C[C@@H](O)[C@@H](O)[C@@H]3[C@@H]4C(=O)N([C@@H](C)c5ccccc5)C(=O)[C@H]4CC[C@@H]23)cc1`, -19.2% [at 11.4 µM]. On the same count and under the same terms, the result for `COCC(=O)N1CCC2(CCCN(C(=O)Nc3cccc(F)c3)C2)CC1` reads -2.36%. On to `O=C(CSc1ccc(C(F)(F)F)cc1[N+](=O)[O-])Nc1ccccc1`, for which the “activity, negative = inhibition” value is 13.6%.

As for `CCCCSCc1nc2nc(Cl)c(Cl)nc2[nH]1`, the concentration at half-maximal activity (AC50) is 0.501 µM (active). `CCOC(=O)N/N=C1/C[C@@H](O)[C@@H](O)[C@@H]2[C@@H]3C(=O)N([C@@H](C)c4ccccc4)C(=O)[C@H]3CC[C@@H]12`: the activity, negative = inhibition is 20.5% [at 11.4 µM]. Regarding `CCNc1ncc2ncc(=O)n(C[C@H]3CCCO3)c2n1`, the “activity, negative = inhibition” value is 29.3%. Take `OC[C@H]1O[C@H](n2cnc3c(NC4CCCC4)nc(Cl)nc32)[C@@H](O)[C@@H]1O`: the “activity, negative = inhibition” value is -9.28%. Consider `CC1CCN(CC[C@@H]2CCCN2S(=O)(=O)c2cccc(O)c2)CC1`, for which the “activity, negative = inhibition” value was -6.49%. Take `COCCn1c(=O)c(-c2cccs2)nc2cnc(N(C)C)nc21`: the “activity, negative = inhibition” value was -15.4%.

Take `CCOC(=O)Cc1c(C)nc2c(C#N)c[nH]n2c1=O`: the AC50 was 12.6 µM (active). For the compound `CC1(C)N=C(N)N=C(N)N1CCCCc1ccccc1`, the activity, negative = inhibition was 1.42% [at 11.4 µM].

As to `C/C(=N\n1nnnc1Nc1ccccc1)c1ccc(N)cc1`, the concentration at half-maximal activity (AC50) was 11.2 µM (active).

Consider `COc1ccc(C(=O)C(OC(=O)CNC(=O)c2ccco2)c2ccccc2)cc1` (configuration not stated), for which the concentration at half-maximal activity (AC50) is 20 µM (active). As to `COC(=O)[C@@]1(Cc2ccc(F)cc2)[C@H]2c3cc(C(=O)N4CCCC4)n(CCc4c[nH]c5ccccc45)c3C[C@H]2CN1C(=O)c1ccccc1`, the concentration at half-maximal activity (AC50) was 2.51 µM (active). Regarding `COCCn1c(=O)c(-c2cc(F)cc(F)c2)nc2cnc(N(C)C)nc21`, the AC50 entry was “inactive”. On the same count and under the same terms, the result for `Cc1cc(C)nc(NN2C(=O)/C(=C/c3ccccc3)SC2=S)n1` reads “inactive”. Take `COC(=O)c1c(-c2ccccc2)csc1NC(=O)CSc1ncnc2sc(C)c(C)c12`: the AC50 is 1.26 µM (active).

On to `COc1cc(NC(=O)c2cc(Cl)ccc2Cl)ccc1-c1cc2ccccc2oc1=O`, for which the AC50 is 4.47 µM (active). Regarding `COc1ccc2cc(C)c3nnc(SCC(=O)Nc4nc(-c5ccccc5)cs4)n3c2c1`, the concentration at half-maximal activity (AC50) is 2.82 µM (active). On to `Cc1cccc(CN2CCN([C@@H](c3ccccc3)c3ccc(Cl)cc3)CC2)c1`, for which the activity, negative = inhibition is -14.8% [at 25.6 µM]. As to `N#Cc1c(N2CCN(C(=O)c3ccccc3Cl)CC2)nc(-c2ccccc2)c2c1CCCC2`, the concentration at half-maximal activity (AC50) is 2.51 µM (active).
